What all share (experiment): NCI-60 one-dose screen, 48 h (100 = growth as untreated, 0 = no growth, -100 = all killed)
Settings in all cases: 10 µM

In assay [1] the test system is SK-MEL-2 melanoma.
Assay [2] has as its system EKVX NSCLC.
In assay [3] the test system is SN12C renal.
Assay [4] concerns UO-31 renal.
The test system of assay [5] is TK-10 renal.
Assay [6] concerns ACHN renal.
The test system of assay [7] is A498 renal.
For assay [8], the system named is CCRF-CEM leukemia.
In assay [9] the test system is MOLT-4 leukemia.
In assay [10] the test system is SR leukemia.
The subject of assay [11] is RPMI-8226 leukemia.
The subject of assay [12] is OVCAR-8 ovarian.
The test system of assay [13] is OVCAR-5 ovarian.
The subject of assay [14] is OVCAR-4 ovarian.
For assay [15], the system named is SK-OV-3 ovarian.
For assay [16], the system named is IGROV1 ovarian.
Assay [17] concerns OVCAR-3 ovarian.
For assay [18], the system named is HS 578T breast.
Assay [19] has as its system NCI/ADR-RES ovarian.
For assay [20], the system named is CAKI-1 renal.

This note sets out measurements from PubChem BioAssay (NCI).

About 83,000 compounds went through this panel and 20% of them were active in at least one assay; those are over-represented in the sample as a whole.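 Percent growth is the endpoint: 0 to 100 indicates growth inhibition (40 means 60% inhibition), 0 means no net growth, and negative values indicate cell death.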 Values without a mark were called inactive. The source made the active and inactive calls. The calls were made as follows: active = growth percent below 10; inactive = the rest.

As for `CCOC(=O)C(C)(c1ccccc1)c1ccccc1`, the growth is 114% in [1]; 102% in assay [2]; 102% in assay [3]; 94% in assay [4]; 102% in [5]; 112% in assay [6]. The growth in [7] was 105%; in assay [8], 103%; in assay [9], 109%; in assay [10], 100%; in assay [11], 101%; in assay [12], 105%. Further, the growth in assay [13] is 107%; in assay [14] it was 111%; in [15], 98.9%; in [16], 106%; in [17], 107%; in assay [18], 111%. In assay [19], the growth is 106%.

In the case of `O=C(Nc1cccc2c1CCCC2)c1cc2ccccc2cc1O`, the growth in assay [1] was 41.1%; in assay [2], 59.8%; in [3], 25.6%; in [4] it was 17.5%; in assay [5], 88.1%; in assay [6], 38.4%. For the same compound, the growth in [7] is 10.6%; in assay [8], 20.9%; in assay [9], 20.6%; in assay [10] it was 18%; in assay [11], 8.51% (active); in assay [12], 55.9%. Moreover, the growth was 103% in assay [13]; 56.8% in assay [14]; 37% in assay [15]; 32.1% in assay [16]; 28.2% in [17]; 47.5% in assay [18]. Also, the growth in assay [19] is 11.7%.

Turning to `Nc1ccc(/C=N/Nc2ccnc3c(O)cccc23)c2cccnc12`, the growth in assay [1] was 74.1%; in assay [2] it was 61.8%; in [3], 76.9%; in assay [4], 55.8%; in [5], 97.7%; in [6], 52.9%. For the same compound, the growth in [7] is 118%; in [8], 14.4%; in [9], 14.5%; in [10], 2.19% (active); in assay [11], 31.8%; in assay [12] it was 14.4%. For the same compound, the growth is 107% in [13]; 30.5% in assay [14]; 85.7% in assay [15]; 60.2% in assay [16]; 20% in assay [17]; 63.9% in assay [18]. Further, in assay [19], the growth was 30.6%.

Turning to `Cc1ccc(NCCN(C)CC(C)O)c2c(=O)c3ccccc3sc12` (stereo unspecified), the growth in [1] was 90.6%; in assay [2], 86.4%; in assay [3] it was 49.6%; in assay [4], 41.5%; in assay [5] it was 45%; in assay [6], 29.5%. Also, the growth is 68.4% in [7]; 31.3% in assay [8]; 2.58% (active) in assay [9]; 2.49% (active) in assay [10]; 19% in assay [11]; 33.9% in [12]. Moreover, the growth in [13] is 61.8%; in assay [14], 59.9%; in assay [15], 54.9%; in [16], 38.4%; in assay [17] it was 66.7%; in assay [18], 55.2%. Moreover, in assay [19], the growth was 44.7%.

Take `Cc1c(Cl)cccc1NC(=O)CN1CCOCC1`: the growth in assay [1] was 93.5%; in assay [2], 102%; in assay [3], 99.9%; in [4] it was 83.8%; in assay [5], 84.4%; in [6], 109%. The growth in assay [7] is 101%; in [8], 97.2%; in assay [9] it was 82.3%; in [10] it was 86.1%; in [11] it was 101%; in assay [12], 106%. Also, the growth in assay [13] was 111%; in [14], 93.9%; in assay [15] it was 97.1%; in [16], 110%; in assay [17], 107%; in assay [18], 92.3%. Further, the growth in assay [19] was 100%.

Consider `CN(C)CCCOc1ccccc1NC1=C(Cl)C(=O)C(Nc2ccccc2OCCCN(C)C)=C(Cl)C1=O`, for which the growth in assay [1] is -63.8% (active); in [2], -82% (active); in [3], -86.7% (active); in assay [4], -99% (active); in assay [5], -98.3% (active); in assay [6], -98% (active). Besides, the growth in [7] was 65.1%; in assay [8], -16.5% (active); in assay [9] it was -33.8% (active); in assay [10], -4.17% (active); in assay [11] it was -40.3% (active); in assay [12], -84.3% (active). The growth in assay [13] was -60.1% (active); in [14], -98.7% (active); in [15], -24.3% (active); in [16], -44.8% (active); in [17] it was -90.5% (active); in assay [18] it was 10.8%. Also, the growth in [19] is 78.5%.

In the case of `CCN(CC)CCCOc1cccc2c1C(=O)c1cccc(OCCCN(CC)CC)c1C2=O`, the growth is 42.1% in assay [1]; 54.5% in assay [2]; 31.2% in assay [3]; 16% in assay [4]; 38.8% in [5]; 22.7% in [6]. Also, the growth in [7] is 46.4%; in assay [8], 25%; in assay [9] it was 4.98% (active); in assay [10], 3.15% (active); in [11], 18.6%; in [12], 28.1%. For the same compound, the growth in assay [13] was 55.8%; in assay [14], 32.9%; in [15] it was 41.5%; in assay [16], 25.8%; in assay [17], 35%; in assay [18], 58.4%. Moreover, in [19], the growth is 35.3%.

As for `CCCCCCCCCCOC(c1ccccc1)c1ccccc1`, the growth in assay [1] is 73.5%; in assay [2], 90.4%; in assay [3], 102%; in assay [4], 75.6%; in [5], 85.1%; in assay [6], 88.8%. Further, the growth was 109% in [7]; 93.7% in assay [8]; 84.5% in assay [9]; 93.7% in [10]; 96% in assay [11]; 103% in assay [12]. Besides, the growth was 88.7% in assay [13]; 99.8% in assay [14]; 96.6% in assay [15]; 73.7% in assay [16]; 99.5% in [17]; 99.7% in assay [18]. The growth in [19] is 86.1%.

Turning to `CC(CN(C)C)Oc1ccc(OC(C)CN(C)C)c2c1C(=O)c1ccccc1C2=O` (stereo unspecified), the growth is 41% in assay [1]; 70.7% in assay [2]; 33.5% in [3]; 63.5% in assay [4]; 42.7% in assay [5]; 28% in [6]. The growth in assay [7] was 59.6%; in [8], 28.9%; in assay [9], 9.9% (active); in assay [10], 20.7%; in assay [11], 41.4%; in [12] it was 30.1%. Further, the growth in assay [13] was 63.6%; in assay [14], 72%; in assay [15] it was 45.1%; in assay [16], 37.3%; in assay [17] it was 55%; in [18] it was 70%. Besides, the growth in assay [19] is 94.5%.

As for `N#CCc1csc(Cc2ccccc2)n1`, the growth is 101% in assay [1]; 105% in assay [2]; 101% in assay [3]; 88.7% in assay [4]; 89.9% in assay [5]; 109% in assay [6]. Besides, the growth is 103% in assay [7]; 94.2% in [8]; 101% in assay [9]; 98.6% in assay [10]; 99% in assay [11]; 106% in assay [12]. For the same compound, the growth in [13] is 110%; in assay [14], 121%; in assay [15], 104%; in assay [16], 108%; in [17] it was 106%; in assay [18] it was 99.1%. Besides, the growth in [19] was 97.3%.

Regarding `CCOS(=O)(=O)c1c(C(C)C)cc(C(C)C)cc1C(C)C`, the growth in [1] is 96.9%; in assay [2], 97.8%; in assay [3], 98.3%; in assay [4], 92.2%; in [5], 95.1%; in assay [6], 104%. Further, the growth in assay [7] was 117%; in [8] it was 121%; in assay [9], 97.6%; in assay [10] it was 85.1%; in assay [11], 119%; in [12] it was 103%. Also, the growth is 90.6% in assay [13]; 120% in [14]; 108% in assay [15]; 93.5% in [16]; 103% in assay [17]; 103% in assay [18]. Further, the growth in assay [19] was 103%.

With `CC(=O)Oc1cc(OC(C)=O)c2ccccc2c1OC(C)=O`, the growth in assay [1] was 90.5%; in [2], 97.5%; in [3] it was 87.4%; in [4], 62.6%; in assay [5], 150%; in [6], 84.9%. Also, the growth in [7] was 95.2%; in assay [8], 76.7%; in [9], 69.5%; in assay [10], 69.4%; in assay [11] it was 72.5%; in assay [12], 81.9%. In addition, the growth in assay [13] is 115%; in [14], 86%; in assay [15], 76.8%; in [16] it was 63.1%; in [17], 84.1%; in assay [18], 83%. Also, the growth in assay [19] is 88.9%.

For the compound `CC(C)CCN(CCC(C)C)CC(=O)Nc1ccc(S(=O)(=O)c2ccc(NC(=O)CN(CCC(C)C)CCC(C)C)cc2)cc1`, the growth in assay [1] was 65.4%; in assay [2], 83.1%; in assay [3], 74.6%; in assay [4], 63.3%; in [5] it was 96.4%; in assay [6], 69.7%. Also, the growth in assay [7] is 97.1%; in [8], 2% (active); in [9] it was 2.75% (active); in [10] it was 3.98% (active); in [11] it was -22.4% (active); in [12] it was 21.8%. For the same compound, the growth is 54.3% in assay [13]; 73.7% in assay [14]; 84.3% in assay [15]; 12.1% in assay [16]; 22.7% in assay [17]; 65.3% in [18]. Moreover, in assay [19], the growth is 59.3%.

Turning to `Cc1cc(SCc2ccccc2)nc(N)n1`, the growth in assay [20] is 112%.

In the case of `COc1ccc(/C=C2\CCCC3C2=Nc2ccccc2NC3c2ccc(OC)cc2)cc1` (stereo unspecified), the growth in assay [20] was 78.2%.

Consider `COc1cc2cc(Oc3ccc(NC(=O)c4ccc(Cl)c(C(F)(F)F)c4)cc3)c(C)nc2cc1OC`, for which the growth in assay [1] was 31.2%; in assay [2], 18.8%; in assay [3], 24.1%; in assay [4], 18.3%; in assay [6] it was 26.6%; in assay [20], 21.6%. Also, the growth is 24.3% in [7]; 19.9% in assay [8]; 18% in [9]; 37.1% in assay [10]; 9.15% (active) in [11]; 27.7% in assay [12]. Also, the growth in [13] is 51.3%; in assay [14], 42.4%; in assay [15] it was 27.7%; in assay [16] it was 20.6%; in assay [17], 0% (active); in [19], 14.1%.

As for `COc1ccc(-c2n[nH]nc2-c2cc(OC)c3c(c2OC)OCO3)cc1`, the growth was 1.83% (active) in [1]; 48.3% in assay [2]; 33.5% in [3]; 51.1% in [4]; 54.9% in [6]; 27.2% in assay [20]. Moreover, the growth in [7] was 14.9%; in assay [8] it was 17.8%; in [9] it was 24.2%; in [10], 10.8%; in assay [11], 25.1%; in [12], 43%. Also, the growth was 44.2% in assay [13]; 51.8% in [14]; 52.7% in [15]; 45.3% in assay [16]; -11.5% (active) in assay [17]; -5.63% (active) in assay [18]. For the same compound, the growth in [19] was 2.06% (active).
